Laboratory results published in PubChem BioAssay (NCI).
This is part of a sample that, as a whole, favours compounds with a hit. Of some 79,000 tested, about 15% had one in any assay. Unmarked numbers belong to inactive results. Active and inactive are the calls of the source. No stated cut-off is given here; in the data, active means growth inhibition above about 70%; inactive means the rest.

Tests used:
[1] = NCI Yeast Anticancer Drug Screen. Data for the rad50 strain (AID 155);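 further: 0% = growth of vehicle-only cultures of the same strain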; conditions: S. cerevisiae rad50 strain growth inhibition; at 50.0 µM; active compounds read high
Procedure, shortened: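 Inhibition values express reduced yeast growth in compound-treated cultures relative to vehicle-treated controls.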

[2] = NCI Yeast Anticancer Drug Screen. Data for the mec2-1 strain (AID 157); conditions: S. cerevisiae mec2-1 strain, at 50.0 µM, active compounds read high
Procedure, shortened: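 mec2-1 yeast strain, carrying an alteration in DNA damage repair or cell cycle control, was exposed to compounds; growth inhibition was measured relative to vehicle-treated controls.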

[3] = NCI Yeast Anticancer Drug Screen. Data for the sgs1 mgt1 strain (AID 161);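 further: 0% = growth of cultures given vehicle only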; conditions: S. cerevisiae sgs1 mgt1 strain, at 50.0 µM, active compounds read high
Procedure, shortened: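 Percent growth inhibition was derived by comparing compound-exposed mutant yeast with vehicle-exposed cultures. The strain carries alterations in DNA damage repair.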

[4] = NCI Yeast Anticancer Drug Screen. Data for the cln2 rad14 strain (AID 165);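 further: 0% = growth equal to vehicle treated cultures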; conditions: S. cerevisiae cln2 rad14 strain, at 50.0 µM, active compounds read high
Procedure, shortened: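 Yeast carrying cln2 and rad14 alterations (cell cycle control and DNA damage repair) were exposed to compounds. Growth inhibition was measured against vehicle-treated controls.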

[5] = NCI Yeast Anticancer Drug Screen. Data for the bub3 strain (AID 167); conditions: S. cerevisiae bub3 mutant strain, at 50.0 µM, active compounds read high
Procedure, shortened: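 Steps: expose the mutant yeast strain to compound; grow alongside vehicle-treated cultures; measure growth; express inhibition against the vehicle cultures.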

[6] = NCI Yeast Anticancer Drug Screen. Data for the mlh1 rad18 strain (AID 175); conditions: S. cerevisiae mlh1 rad18 strain growth inhibition; at 50.0 µM; active compounds read high
Procedure, shortened: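 Growth inhibition of the yeast strain was measured after compound exposure and expressed relative to vehicle-treated controls. The strain carries defined defects in DNA damage repair.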

| Structure (SMILES) | growth inhibition [1] | growth inhibition [2] | growth inhibition [3] | growth inhibition [4] | growth inhibition [5] | growth inhibition [6] |
| --- | --- | --- | --- | --- | --- | --- |
| COc1ccc(NC(C)=O)c(O)c1C | -0.6% | 2.15% | -17% | -25.4% | -3.7% | -12.7% |
| Cc1ccc(Nc2nc(NS(=O)(=O)c3cc(C)c(Cl)cc3S)n(C)n2)cc1 | -15.1% | -33.5% | -29.7% | -7.1% | -32.9% | -21.8% |
| COc1ccc2cc(-c3ccc(OC)c(OC)c3)c(=O)oc2c1 | -12.4% | -9.9% | -7.65% | -8.9% | -7.15% | -18.2% |
| C#CC(C)(O)c1ccccc1 (configuration not stated) | -1.15% | -22.1% | -7.75% | -21.6% | -1.95% | -11.6% |
| O=C(O)C/C=C/CC(=O)O | -2.25% | -13.5% | -2.7% | 4.45% | 15.4% | -3.15% |
| Cc1cc(=O)oc2ccccc12 | 8.8% | 0.6% | 10.9% | -3.1% | 4.6% | 1.55% |
| CCCCCCC(C)C(CC)(C(=O)OCC)C(=O)OCC (configuration not stated) | -16.1% | 6.55% | -0.2% | 12.1% | -14.3% | 7.65% |
| COc1c2occc2c(CC(O)C(C)(C)O)c2ccc(=O)oc12 (configuration not stated) | 13.4% | -20.7% | 14.8% | -6.75% | -3.75% | -13.2% |
| CN(C)CC(O)CNC(=O)Nc1ccccc1 (configuration not stated) | 0.6% | 14.2% | 12.7% | 0.35% | -0.05% | -42.8% |
| C=CCNC(=S)NCc1cccc2ccccc12 | -3.45% | 36.3% | 34.1% | -28.1% | 32.4% | 21.1% |
| C=[N+](CNC(=O)CNC(=O)C(Cc1ccc([N+](=O)[O-])cc1)NC(=O)OC(C)(C)C)C(=O)CNC(=O)C(Cc1ccc([N+](=O)[O-])cc1)NC(=O)OC(C)(C)C (configuration not stated) | -23.1% | -28% | -29.4% | 3.3% | -12.2% | -18.8% |
| c1ccc(-c2cc[c]([Sn]([c]3ccccc3)([c]3ccccc3)[c]3ccccc3)cc2)cc1 | 95.2% (active) | 98.5% (active) | 96.8% (active) | 99.2% (active) | 99% (active) | 98.2% (active) |
| Cc1ccc2[nH]c(=O)[nH]c2c1 | -13.6% | -6.2% | -0.25% | -5.3% | 2.15% | -22.4% |
| COc1ccc(C2(C(=O)O)CC(C)=C(C)CC2C(=O)O)cc1 (configuration not stated) | -1.45% | -9.05% | -5.25% | 0.6% | -11.7% | 7% |
| Cc1c2ccnc(C#N)c2c(C)c2c1[nH]c1ccccc12 | -19.8% | 3% | -16.9% | -13.3% | 12.8% | 7.5% |
| O=C1C=C(N2CCCC2)c2ccccc21 | 15.4% | -9.25% | 3.85% | -18.9% | -27.6% | 12.8% |
| CN(C)C(=O)CCCCC(=O)N(C)C | 16.5% | -5.2% | 1.45% | -14.7% | 5.65% | -22.2% |
| N=c1oc2ccc([N+](=O)[O-])cc2cc1C(=O)NCc1ccccc1 | 11.3% | -0.9% | -13.9% | 3.95% | -35.5% | -71.8% |
| CC1CC(C[N+](=O)[O-])CC2(C1)OCCO2 (configuration not stated) | -1.5% | -25.3% | -28.6% | 5.1% | -28.8% | -5.15% |
| O=C1c2cc3c(cc2C(=O)c2ncccc21)CCCC3 | 64.7% | 48.4% | 62.1% | 10.3% | 71.1% (active) | 76.1% (active) |
| c1ccc(CN2COc3c(ccc4c5c(ccc34)CN(Cc3ccccc3)CO5)C2)cc1 | 5% | -10.4% | -37.5% | -14.1% | -19.9% | -9.15% |

| Structure (SMILES) | growth inhibition [1] | growth inhibition [2] | growth inhibition [3] | growth inhibition [4] | growth inhibition [5] | growth inhibition [6] |
| --- | --- | --- | --- | --- | --- | --- |
| CCO/C(Cc1ccc(Cl)cc1)=N/NC(N)=S | 39.6% | 2% | 24.9% | 24.1% | 21.2% | -15.5% |
| O=C(Nc1ccccc1[N+](=O)[O-])C(=O)C(C(=O)c1ccccc1-c1ccccc1)C1OC(=O)c2ccccc21 (configuration not stated) | 10.9% | 0.6% | 6.05% | -51.4% | 2.3% | 9.55% |
| C=CC1(C)C(C)=C(C)C(C)=C1C | 11.1% | -4.2% | -13.7% | 18% | -2% | 9.4% |
| c1ccc2cc(N3CCOCC3)ccc2c1 | -19.1% | -27.4% | -7.3% | -19.9% | -22.8% | 2.3% |
| CC(C)(C)c1ccc2c(c1)C(C)(C)CCC2(C)C | 12.8% | 0.8% | 3.05% | -52.6% | 8.3% | 19.2% |
| CC(C)SC(CC(O)C(O)COC(=O)c1ccccc1)SC(C)C (configuration not stated) | -8.05% | -0.15% | 6.15% | -8.35% | -4.7% | 17.8% |
| O=[N+]([O-])c1cc(Cl)ccc1Sc1ccccc1 | 39.6% | 8.25% | 34.3% | 21.9% | 24.7% | 27.3% |
| O=C(NCc1ccccc1)/C(=C/c1ccc2c(c1)OCO2)NC(=O)c1ccccc1 | -42% | -50.1% | -28.5% | -6.2% | -15.2% | -22.2% |
| O=C(CC(O)(CCc1ccccc1)c1ccccc1)N1CCC(O)(c2ccccc2)CC1 (configuration not stated) | 97.2% (active) | 98.5% (active) | 98.2% (active) | 97.6% (active) | 97.8% (active) | 98.2% (active) |
| COc1ccc(/C=C2\CCC(CCN(C)C)(C3=CCCC3)C2=O)cc1 (configuration not stated) | 2.1% | -6.6% | 15% | 18.1% | -14.4% | 9.4% |
| O=c1oc2ccccc2c2ccccc12 | -2.8% | -9.55% | -16.5% | -5.95% | 1.25% | -7.8% |
| N#CCCn1cnc2c(Cl)ncnc21 | -10.2% | 5.15% | -18.2% | -12.7% | -7% | -2.6% |
| O=[N+]([O-])c1ccc(Oc2ccc(S(=O)(=O)O)cc2)cc1 | 13.8% | 6.5% | -4.35% | 7.4% | 6.6% | 2.5% |
| COc1ccc(Cl)cc1NC(=O)c1cccc(Cl)c1 | 18.8% | 16.9% | 7.8% | 10.9% | 30.1% | -0.3% |
| O=C(O)CCCCCN1C(=O)c2cccc([N+](=O)[O-])c2C1=O | 17.6% | 10% | 22.5% | 19.2% | 12.3% | 12.7% |
| Cc1ccc(OC/C=C/CS(=O)(=O)c2ccc(C)cc2)cc1 | -11.6% | 10.3% | 5.65% | -23.2% | -12.7% | -28.6% |
| O=S(O)OS(=O)O | -5.95% | -19.4% | -15.6% | -0.4% | 18.9% | -13.3% |
| CC(C1CCCC1=O)C1CCCC1=O (configuration not stated) | -1.1% | -17.8% | -5.05% | 5.35% | -11.9% | -10.4% |
| NC1=NS(=O)(=O)Nc2nc(-c3ccccc3)c(-c3ccccc3)nc21 | -24.6% | -10.2% | 12.5% | -0.85% | 2.6% | 7.3% |
| CC(=O)Nc1c(Nc2ccccc2)[nH]c(C)nc1=S | -5.55% | -9.35% | -0.25% | -17.4% | -3.1% | -9.8% |
| CCCCSCCO | -0.65% | -0.2% | -4% | -12.4% | -4.4% | 0.7% |
